Tested on: wheat germ agglutinin (Triticum aestivum), Alexa647-labelled
Assay: Alexa647-WGA lectin binding to printed small molecules – biochemical, small-molecule microarray, 635/667 nm fluorescence, artefact control for SMM control-protein annotation, profiling panel (AID 1140);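 further: score merges 667 nm feature emission with signal to noise over triplicate slides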
Conditions: WGA-A647 binding, 635 nm fluorescence, higher = more signal

Row | SMILES | composite z-score
1 | CC(C)CCN1CCc2nc(COc3ccccc3)c3c(c2C1)CO[C@@H](C)C3 | 0.451
2 | O=C(NN=C1C[C@@H](O)[C@@H](O)[C@@H]2[C@@H]3C(=O)N(Cc4ccccc4)C(=O)[C@@H]3CC[C@@H]12)OCc1ccccc1 | -0.148
3 | CO[C@@H]1COC(=O)[C@@H](C)COC(=O)[C@@H](C)NC(=O)CC=C[C@@H]1C | 0.224
4 | CO[C@@H]1COC(=O)CC=C[C@@H](C)[C@@H]2C=C[C@H](O)[C@@H](COC(=O)CC=C[C@H]1C)O2 | -0.448
5 | COC(=O)[C@@H]1CC[C@H](C)[C@@H](c2ccc(C)cc2)N1C(=O)c1ccc(C=NO[C@H](C)c2cn([C@H](CO)Cc3ccccc3)nn2)cc1 | 0.295
6 | CCC=CCCC(OC(=O)c1ccc(Br)cc1)C1=CCCCC1=O (stereo not drawn) | 0.485
7 | CO[C@H]1COC(=O)[C@@H](C)COC(=O)[C@H](COCc2ccccc2)NC(=O)CC=C[C@H]1C | -0.841
8 | CCOC(=O)CCN1C(=O)[C@H]2[C@H]3[C@H](O)[C@H](O)CC(=NOCC(C)C)[C@H]3CC[C@H]2C1=O | 0.293
9 | C#CCCCON=C1C[C@@H](O)[C@@H](O)[C@@H]2[C@@H]3C(=O)N(CC)C(=O)[C@@H]3CC[C@@H]12 | -0.0002
10 | CON=C1[C@H]2CCn3c(=O)n(-c4ccccc4)c(=O)n3[C@H]2[C@H](O)[C@@H]2O[C@H]12 | 0.168
11 | CC(C)=CCCC(C)=CCON=C1C[C@@H](O)[C@@H](O)[C@@H]2[C@@H]3C(=O)N(C(C)(C)C)C(=O)[C@@H]3CC[C@@H]12 | 0.269
12 | CC(C)(C)N1C(=O)[C@H]2[C@H]3[C@H](O)[C@H](O)CC(=O)[C@@H]3CC[C@H]2C1=O | 0.138
13 | CC(=O)OC[C@H]1O[C@H](CC=NO[C@H](C)c2cn([C@H](CO)Cc3ccccc3)nn2)C=C[C@@H]1OC(C)=O | 0.439
14 | C=Cc1ccc([C@H]2N[C@H](C(=O)O)CC[C@@H]2C)cc1 | 0.388
15 | O=C(C=Cc1ccc2c(c1)OCO2)c1ccc(F)cc1 | -0.177
16 | C[C@@H]1CC[C@H]2C(=O)O[C@@H](Cc3ccccc3)CN2[C@H]1c1ccc(Br)cc1 | 0.526
17 | C=CC1=C[C@H](O)[C@@H]2O[C@@H]2C12OCCCO2 | -0.159

Row | SMILES | composite z-score
18 | CCN1C(=O)[C@H]2[C@H]3[C@H](O)[C@H](O)CC(=NO[C@@H](C)c4cn([C@H](CO)Cc5ccccc5)nn4)[C@@H]3CC[C@H]2C1=O | 1.05
19 | CCOC(=O)[C@H](Cc1ccccc1)NC(=O)CCC1CC(OC(=O)NCc2ccc3c(c2)OCO3)CC2(CCCC(COC(=O)NCCC(C)C)O2)O1 (stereo partly drawn) | 0.531
20 | O=C1[C@H]2[C@H]3[C@H](O)[C@H](O)CC(=NOC[C@@H](O)COCc4ccco4)[C@H]3CC[C@H]2C(=O)N1C[C@@H]1CCCO1 | -0.23
21 | CC(C)=NO[C@H](C)c1cn([C@H](CO)Cc2ccccc2)nn1 | -0.026
22 | O=C1CCCC=C1C(O)CCCCBr (stereo not drawn) | 1.28
23 | COC(=O)CC=C[C@@H](C)[C@@H](C=NOC[C@@H](O)[C@H]1O[C@@H]2OC(C)(C)O[C@@H]2[C@H]1O)NS(=O)(=O)c1ccc(C)cc1 | 0.0146
24 | CCOC(=O)[C@H](Cc1ccccc1)NC(=O)CCC1CC(OC(=O)NCCc2ccc(F)cc2)CC2(CCCC(COC(=O)NCc3ccccc3)O2)O1 (stereo partly drawn) | 0.115
25 | COC(=O)CC=C[C@@H](C)[C@@H](C=NOC(C)CN1CCCc2nc(C)c(C)cc21)OC (stereo partly drawn) | -0.0665
26 | O=C1CCCC=C1C(O)CCOC(c1ccccc1)(c1ccccc1)c1ccccc1 (stereo not drawn) | -0.129
27 | C[C@@H]1C=CCC(=O)OC[C@H]2O[C@@H](C=C[C@@H]2O)[C@H](C)C=CCC(=O)OC1 | -0.513
28 | CO[C@@H]1C=CCC(=O)N[C@@H](C)C(=O)OC[C@@H](OC)[C@H](C)CCCC(=O)OC[C@H]1C | -0.268
29 | Cc1ccc(S(=O)(=O)OC[C@H]2CN3[C@H](c4ccc(Br)cc4)[C@@H](C)CC[C@H]3C(=O)O2)cc1 | 0.11
30 | CC(C)=CCCC(C)=CCON=C1C[C@@H](O)[C@@H](O)[C@@H]2[C@@H]3C(=O)N(C4CCCCC4)C(=O)[C@@H]3CC[C@@H]12 | -0.0783
31 | O=C1C=C[C@@H](O)[C@@H]2[C@@H]3C(=O)N(C[C@@H]4CCCO4)C(=O)[C@@H]3CC[C@@H]12 | 0.221
32 | CCOC(=O)[C@H](CC(C)C)NC(=O)CCC1CC(OC(=O)NCc2cccc3ccccc23)CC2(CCCC(COC(=O)NCCCN3CCCC3=O)O2)O1 (stereo partly drawn) | 0.662
33 | Cc1ccc(S(=O)(=O)N[C@H]2COC(=O)CC=C[C@@H](C)COC(=O)CC=C[C@@H]2C)cc1 | -0.678

— PubChem BioAssay
